# Experimental data taken from a collection of fitness landscapes (doi:10.1126/science.1257360).
# The full ranking holds about 140,000 sequences; the median of “enrichment ratio after two sorts for PhoP signalling” is about 0, and the highest 2% start at about 11. The list comes from a sample in which the highest values are over-represented; it also holds similar and randomly drawn sequences.
# B1: PhoQ; a variant is named by its letters at X, in order, P23837 (parent)
# chain: MKKLLRLFFPLSLRVRFLLATAAVVLVLSLAYGMVALIGYSVSFDKTTFRLLRGESNLFYTLAKWENNKLHVELPENIDKQSPTMTLIYDENGQLLWAQRDVPWLMKMIQPDWLKSNGFHEIEADVNDTSLLLSGDHSIQQQLQEVREDDDDAEMTHSVAVNVYPATSRMPKLTIVVVDTIPVELKSSYMVWSWFIYVLSANLLLVIPLLWVAAWWSLRPIEALAKEVRELEEHNRELLNPATTRELTSLVRNLNRLLKSERERYDKYRTTLTDLTHSLKTPLXXLQXXLRSLRSEKMSVSDAEPVMLEQISRISQQIGYYLHRASMRGGTLLSRELHPVAPLLDNLTSALNKVYQRKGVNISLDISPEISFVGEQNDFVEVMGNVLDNACKYCLEFVEISARQTDEHLYIVVEDDGPGIPLSKREVIFDRGQRVDTLRPGQGVGLAVAREITEQYEGKIVAGESMLGGARMEVIFGRQHSAPKDE
# Variants of: B1
# Test: enrichment ratio after two sorts for PhoP signalling (ratio (wild type AVST 3.29)); higher = more functional
# Settings: with PhoP (E. coli)
row,Variant,enrichment ratio
1,MPYA,≤ 0.25
2,ACNK,≤ 0.25
3,ACCV,8.87
4,ACCE,≤ 0.25
5,ACCG,25.4
6,ACCM,14.9
7,PCQA,≤ 0.25
8,HATN,≤ 0.25
9,NYIP,≤ 0.25
10,KACL,≤ 0.25
11,TACA,8.47
12,TAAI,7.96
13,NACF,≤ 0.25
14,TACL,11.4
15,TACF,18.8
16,NACL,4.16
17,TAMD,6.3
18,TACI,22.6
19,KACF,≤ 0.25
20,TACS,14.1
21,TACE,≤ 0.25

row,Variant,enrichment ratio
1,WKNR,≤ 0.25
2,VKRR,≤ 0.25
3,DLFL,≤ 0.25
4,DTVY,≤ 0.25
5,GNTN,≤ 0.25
6,FYCC,≤ 0.25
7,AHHD,≤ 0.25
8,RGHL,0.34
9,VRKH,≤ 0.25
10,NACR,≤ 0.25
11,TACC,13.6
12,TADH,4.03
13,KACC,≤ 0.25
14,TAKR,≤ 0.25
15,TAQP,≤ 0.25
16,TACR,14.8
17,TACQ,15
18,YACQ,≤ 0.25
19,WVLV,≤ 0.25
20,EKCV,≤ 0.25
21,QQYK,≤ 0.25

row,Variant,enrichment ratio
1,RYKI,≤ 0.25
2,WKHA,≤ 0.25
3,HFSC,≤ 0.25
4,VSFV,0.649
5,WDSR,≤ 0.25
6,TKCD,21.6
7,WLCD,≤ 0.25
8,TQCD,29.3
9,SLCD,17.9
10,AQCD,42.7
11,PLCD,≤ 0.25
12,AKCD,0.285
13,NQCD,≤ 0.25
14,AICD,5.13
15,ANCD,0.285
16,KKCD,≤ 0.25
17,IQCD,≤ 0.25
18,FDEE,≤ 0.25
19,LLLK,≤ 0.25
20,IWDM,≤ 0.25
21,WDSH,≤ 0.25

row,Variant,enrichment ratio
1,HNFP,≤ 0.25
2,PDHT,≤ 0.25
3,MHPL,≤ 0.25
4,KHNC,≤ 0.25
5,AWVP,≤ 0.25
6,NDNL,≤ 0.25
7,SPCD,≤ 0.25
8,KYCD,≤ 0.25
9,SQCD,11.4
10,KCCD,≤ 0.25
11,FQCD,≤ 0.25
12,SNCD,16.4
13,SCCD,16.2
14,VCCD,≤ 0.25
15,STCD,6.22
16,GQTA,≤ 0.25
17,QQPV,≤ 0.25
18,TPAE,≤ 0.25
19,VMCM,≤ 0.25
20,QQDM,≤ 0.25
21,SEES,6.49
